Bioassay records deposited in PubChem by National Center for Advancing Translational Sciences (NCATS).
Compounds with a hit are over-represented: about 3% of the library has one in this group of screens.
GFP derepression: qHTS Assay for Epigenetic Modulators | mouse C127i GFP locus derepression, cytometry, 30 h | Potency, µM (highest dose often 46.1 µM), inactives show top-dose GFP derepression (activation) | 0.09% of 68,000 active; also: % of control where 0% means no effect
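Read-out is the number of GFP-positive cells, scored as fluorescent objects 20 to 120 um wide, reflecting derepression of a silenced CMV-GFP reporter in murine C127i cells after 30 h compound exposure at 37 C.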
HEK293 cAMP ctrl: qHTS Assay for Agonists of the Thyroid Stimulating Hormone Receptor: Activators of Intracellular cAMP Concentrations in Parental HEK 293; Potency, µM (series often up to 57.1 µM), for the others: top-dose activation, hits mostly activators; 2.5% of 73,000 active; AID 938, 2007; parental HEK293 CNG cAMP sensor, membrane potential fluorescence; also: potency is read from the fitted curve at half-maximal effect; % of control where 0% means no effect; nearly all actives have a fitted effect of over 55% in size
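Parental HEK 293 cells stably expressing a modified CNG channel (no TSHR) report cAMP rise as membrane depolarization. Membrane potential dye with 100 uM RO 20-1724 was loaded for 60 min at room temperature, then compound added for 30 min; fluorescence read at 590 nm.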
TSHR agonist: qHTS Assay for Agonists of the Thyroid Stimulating Hormone Receptor. Potency, µM (series often up to 57.1 µM), inactives show at the top dose activation, hits mostly activators. 0.48% of 73,000 active. HEK293-CNG-TSHR cells (CNG channel as cAMP sensor), membrane potential dye, cAMP. Thyrotropin receptor (Homo sapiens), P16473; active = well fitted activation curve with a large enough effect in the main read-out, with a control signal flat, not every such curve was filed as active; inconclusive = small, poorly fitted or top-dose-only effect, or a change in a side signal; inactive = no such curve, though single readings can be large or run the other way; % of control where 0% means no effect;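 also: the control signal comes from parental cells without the receptor; potency is read from the fitted curve at half-maximal effect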
Target sequence (P16473 whole entry, looked up): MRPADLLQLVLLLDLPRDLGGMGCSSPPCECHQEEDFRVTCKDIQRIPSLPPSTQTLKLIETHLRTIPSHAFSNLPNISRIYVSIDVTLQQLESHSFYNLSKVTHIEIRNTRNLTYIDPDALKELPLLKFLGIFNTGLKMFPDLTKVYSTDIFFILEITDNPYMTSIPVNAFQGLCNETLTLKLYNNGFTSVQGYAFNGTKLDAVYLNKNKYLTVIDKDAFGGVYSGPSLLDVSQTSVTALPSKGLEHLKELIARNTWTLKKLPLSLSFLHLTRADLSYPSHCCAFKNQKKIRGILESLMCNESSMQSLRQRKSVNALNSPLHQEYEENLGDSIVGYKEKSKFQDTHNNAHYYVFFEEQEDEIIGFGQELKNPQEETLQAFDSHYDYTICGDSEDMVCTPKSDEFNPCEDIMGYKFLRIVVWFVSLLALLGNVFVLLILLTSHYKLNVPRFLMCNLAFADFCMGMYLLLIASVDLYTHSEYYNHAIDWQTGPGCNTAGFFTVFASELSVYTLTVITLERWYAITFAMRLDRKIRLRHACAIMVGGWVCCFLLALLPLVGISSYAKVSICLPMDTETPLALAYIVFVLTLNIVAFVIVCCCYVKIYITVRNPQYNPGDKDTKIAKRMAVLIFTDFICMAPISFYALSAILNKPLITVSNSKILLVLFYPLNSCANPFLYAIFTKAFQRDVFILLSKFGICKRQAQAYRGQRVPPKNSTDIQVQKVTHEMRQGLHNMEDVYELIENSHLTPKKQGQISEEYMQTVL
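cAMP rise detected as CNG-channel membrane depolarization by fluorescent dye (emission 590 nm), 30 min after compound, following 60 min dye loading containing 100 uM RO 20-1724 at room temperature. Cells: TSHR/CNG HEK 293, with parental CNG HEK 293 as control.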
HBB splicing: qHTS Assay for Modulators of Hemoglobin Beta Chain Splicing | Potency, µM (doses to about 46.1 µM), for inactives: at the top dose activation, hits mostly activators | HBB splicing reporter cell assay, activation; EGFP reporter with mutant IVS2-654 intron; response scale: normalised to 500 nM splice-correcting PNA | AID 925, 2007 | 0.06% of 65,000 active; also: potency is read from the fitted curve at half-maximal effect; 0% is about no effect
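HeLa cells stably expressing EGFP interrupted by mutant beta-globin intron 2 (IVS2-654), 500/well in 2% FCS. Treated with compound for 2 days at 37C. Splicing correction scored as total well GFP intensity (488 nm excitation, 500-520 nm emission); 500 nM antisense PNA served as control.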
Ub-GFP proteasome: Ubiquitin-GFP Assay | AID 526, 2006 | Ubiquitin-GFP reporter cells, proteasome inhibition, GFP fluorescence; response scale: untreated = 0%, 10 µM MG-132 = 100% | Potency, µM (top dose mostly 45.9 µM), without a hit: at the top dose activation (GFP accumulation), actives largely listed as activators | 67,000 tested, under 10 active; active = well fitted activation curve with a large enough effect, not every such curve was filed as active; inconclusive = small, poorly fitted or top-dose-only effect, or another doubt; inactive = no such curve, though single readings can be large or run the other way; also: potency is read from the fitted curve at half-maximal effect
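Reporter cells (U2OS, ubiquitin-G76V-GFP fusion) are plated overnight, then treated 4 hr at 37 °C with compound titrations from 46 uM down to 2.9 nM. Activity is scaled against untreated cells and 10 uM MG-132.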
Numbers without * were called inactive; ? = inconclusive; . = no result given; [ ] = another dose, or the depositor's remark. Unless noted, calls follow the shape of the dose curve; as a rule, active = well fitted curve in the direction sought with a large enough effect; inconclusive = small, poorly fitted or top-dose-only effect, or another doubt; inactive = no such curve, though single readings can be large; an effect the other way counts as inactive or inconclusive.

SMILES	GFP derepression	HEK293 cAMP ctrl	TSHR agonist	HBB splicing	Ub-GFP proteasome
CC/C=C\CC[C@H](O)C1=CCCCC1=O	.	-2.9%[11.4 µM]	-0.4%[11.4 µM]	0.9%[9.22 µM]	.
O=C(NCc1ccco1)C1CCCN(S(=O)(=O)c2ccc(-n3cnnn3)cc2)C1 (stereo not given)	1.0%	20µM*	?	-0.2%[57.5 µM]	2.0%
CCOc1ccc(C2C=C(c3ccc(C)cc3)Nc3ncnn32)cc1 (stereo not given)	2.8%	20µM*	?	-0.2%[1.84 µM]	7.1%
OC(CN1CCNCC1)Cn1c2ccc(Br)cc2c2cc(Br)ccc21 (stereo not given)	.	-7.2%	-1.5%	-0.7%	.
C/C(=C\CNc1ncnc2c1ncn2[C@@H]1O[C@@H](CO)[C@@H](O)[C@H]1O)CO	-2.3%[9.22 µM]	-5.4%	1.2%	.	7.7%
COc1ccc(S(=O)(=O)NCCSc2ccc(C)cc2)cc1OC	-2.3%	?	?	0.0%[9.22 µM]	4.2%
COC(=O)C1=C(C)NC(C)=C(C(=O)OC)C1c1cn(-c2ccccc2)nc1-c1ccco1	2.5%	8.3%	1.58µM*	-5.7%	-3.7%
O=c1cc(-c2ccc(O)c(O)c2)oc2cc(O[C@@H]3O[C@@H](CO)[C@@H](O)[C@@H](O)[C@H]3O)cc(O)c12	-4.6%[9.22 µM]	-2.4%	-5.5%	.	5.1%
COc1ccccc1CNc1ncnc2ccc(-c3cccc(NS(C)(=O)=O)c3)cc12	2.3%[9.22 µM]	16.3%	26.7%	-0.1%	7.7%
O=C(CSc1nc2ccccc2c(=O)n1Cc1ccco1)c1ccc(F)cc1	-0.2%	25.1µM*	?	-0.2%[57.5 µM]	-0.8%
CCc1c(C)nc(SCC(=O)c2ccc(C)c(C)c2)[nH]c1=O	0.0%	25.1µM*	?	-0.6%	-0.8%
CC[C@@H]1[C@H]2CCCCN3[C@@H]2[C@@H](C[C@H]3[C@@H]2C[C@H](C)C(=O)O2)[C@@H]2[C@H]1OC(=O)[C@H]2C	-4.5%[9.22 µM]	8.6%	2.9%	.	1.8%
COc1ccc(N(CC(=O)Nc2cc(C)on2)S(=O)(=O)c2cc(C)ccc2C)cc1	2.2%	26.9%	25.1µM*	2.1%[57.5 µM]	-1.8%
O=C(c1[nH]o[n+](=O)c1C(=O)c1csc2ccccc12)c1csc2ccccc12	0.0%[9.22 µM]	9.3%[11.4 µM]	3.0%[11.4 µM]	0.7%[9.22 µM]	-3.5%[9.17 µM]
CCOC(=O)[C@]1(C(NC(=O)OC)c2ccccc2)CCCC1=O (stereo not given in full)	.	12.4%[11.4 µM]	16.1%[11.4 µM]	3.5%[9.22 µM]	.
O=c1c2ccccc2nnn1CSc1nc2cc(Cl)ccc2c(=O)n1Cc1ccco1	-0.3%	2µM*	?	0.6%	1.7%
O=C1[C@H]2[C@H]3[C@H](O)[C@H](O)C/C(=N/OC[C@@H](O)COCc4ccco4)[C@@H]3CC[C@@H]2C(=O)N1Cc1ccc2c(c1)OCO2	.	1.7%[11.4 µM]	-2.5%[11.4 µM]	0.6%[9.22 µM]	.
COC(=O)[C@@]1(Cc2ccc(F)cc2)[C@H]2c3cc(C(=O)N4CCCC4)n(CC4CC4)c3C[C@H]2CN1C(=O)c1ccccc1	.	3.98µM*	?	-1.8%	.
O=C1C=CC(=O)c2c1ccc1c2ccc2ccccc21	-1.2%[20.6 µM]	1.3%[25.6 µM]	-18.4%[25.6 µM]	0.7%[20.6 µM]	6.9%[20.5 µM]
O=C(CC(c1ccco1)S(=O)(=O)c1ccccc1)c1ccc(F)cc1 (stereo not given)	3.16µM*	.	.	.	.
Cc1ccc(OCc2nnc(SCC(=O)c3ccccc3)n2Cc2ccco2)cc1	-0.4%	?	?	-1.4%[1.84 µM]	-0.9%
O=c1oc2c3c4c(cc2cc1-c1nc2ccccc2[nH]1)CCCN4CCC3	0.9%	-11.4%	-14.3%	0.794µM*	12.9%
CC1=C(/C=C/C(C)=C/C=C/C(C)=C/C=O)C(C)(C)CCC1	.	27.7%	21.2%	-0.4%	.
CN1CCN(c2ccnc(-c3ccccc3C(F)(F)F)n2)CC1	-2.9%[9.22 µM]	31.6µM*	?	-1.5%	3.3%
COc1ccc(C(=O)Nn2c(SCC(=O)NCc3ccco3)nc3ccccc3c2=O)cc1	0.0%	20µM*	?	-1.9%	-4.1%
SMILES	GFP derepression	HEK293 cAMP ctrl	TSHR agonist	HBB splicing	Ub-GFP proteasome
c1ccc2nc3c(nc2c1)[nH]c1ccccc13	0.0%	6.2%	2.4%	8.6%	0.0%
O=C(c1cnn2c(C(F)(F)F)cc(-c3ccco3)nc12)N1CCCCCC1	2.5%	31.6µM*	?	-0.1%	4.3%
COc1ccc(-c2noc(CN(C(=O)c3ccc(OC(C)=O)cc3)C(C)C)n2)cc1OC	-6.6%	0.9%	25.1µM*	-0.2%	2.7%
CC(C)Cn1c(=O)c(C(=O)NCc2ccccn2)c(O)c2ccccc21	-2.1%	25.1µM*	?	-0.1%[0.369 µM]	.
O=C(O)CC[P+](c1ccccc1)(c1ccccc1)c1ccccc1	3.4%[9.22 µM]	3.16µM*	?	3.9%[9.22 µM]	-1.5%[9.17 µM]
Cc1cc(OCC(=O)NCc2nc(-c3ccccc3)no2)c(C)cc1Br	-3.2%	31.6µM*	?	-0.1%	-2.6%
COC(=O)[C@@]1(Cc2ccc(OC)cc2)[C@H]2c3cc(C(=O)N(C)C)n(Cc4ccsc4Br)c3C[C@H]2CN1C(=O)c1ccccc1	.	6.31µM*	?	0.2%	.
COc1ccccc1CCn1c(=O)c(-c2cccs2)nc2cncnc21	-0.4%[9.22 µM]	?	?	-1.0%	2.0%
O=S(=O)(c1ccccc1)c1nc(-c2ccco2)oc1NCc1ccco1	1.6%	15.9%	17.8%	-0.5%	-1.6%
Cc1ccccc1-n1nnnc1SCC(N)=O	6.6%	5.2%	-1.5%	-0.5%	-0.9%
CC1CN(c2oc(-c3ccco3)nc2S(=O)(=O)c2ccccc2)CC(C)O1 (stereo not given)	0.0%	26.7%	25.1µM*	0.1%	3.9%
CCCn1c(-c2ccc(F)cc2)nc2c(NCCCN3CCCCC3C)nc(C)nc21 (stereo not given)	.	?	?	0.3%	-1.8%
CCc1cc(Br)ccc1N1C(=O)C2CC=CCC2C1=O (stereo not given)	-1.6%	6.5%[11.4 µM]	2.51µM*	0.5%[0.0738 µM]	4.5%[9.17 µM]
COc1ccc(-c2coc3ccc(O[C@@H]4O[C@@H](COC(C)=O)[C@@H](OC(C)=O)[C@@H](OC(C)=O)[C@H]4OC(C)=O)c(OC(C)=O)c3c2=O)cc1	0.0%[9.22 µM]	-7.8%	-1.9%	.	2.0%
S=C(Nc1ccccc1)Nc1nccs1	31.6µM*	-4.7%	-9.1%	-0.8%	-6.9%
COc1ccc(OC2C=CC(C#Cc3ccccc3)OC2CO)cc1 (stereo not given)	.	13.3%[11.4 µM]	-2.3%[11.4 µM]	0.4%[9.22 µM]	.
CCNc1nc(NC(C)C)nc(N(C#N)CCOc2ccc(Cl)cc2Cl)n1	3.4%	31.6µM*	?	0.1%	-4.5%
CCCCC[C@H](O)c1cccc(OCc2ccc3ccccc3n2)c1	0.0%	20µM*	?	0.2%	0.5%
COCCOC(=O)C1=C(C)NC(=O)NC1c1cn(-c2ccccc2)nc1-c1cccs1 (stereo not given)	2.5%	1.1%	16.9%	-3.9%	-1.7%
Cc1cc(C)n2nc(NCc3cccc(Br)c3)nc2n1	-4.8%	0.6%	1µM*	0.8%[57.5 µM]	-2.0%
CO[C@@H]1COC(=O)C/C=C\[C@@H](C)COC(=O)[C@H](Cc2ccccc2)NC(=O)C/C=C\[C@H]1C	.	4.5%[11.4 µM]	2.4%[11.4 µM]	3.2%[9.22 µM]	.
Cc1cccc2cc(C#N)c(SCC(=O)N3CC(=O)Nc4ccccc43)nc12	15.8µM*	?	?	?	15.5%
C[C@@]12C[C@H](O)[C@@H]3[C@H](CCC4=CC(=O)CC[C@]43C)[C@H]1CC[C@@H]2c1csc(-c2ccccc2)n1	-1.2%[9.22 µM]	-5.3%[11.4 µM]	2.8%[11.4 µM]	-1.6%[9.22 µM]	0.3%[9.17 µM]
